FGF22 binding-1 = binders of human FGF22 protein, primary screen, FGF22 synaptogenesis inhibitor project, biophysical, thermal shift, single point; Fibroblast growth factor 22 (Homo sapiens), Q9HCT0; recombinant FGF22 thermal shift, SYPRO orange fluorescence; percent of sucrose octasulfate shift, DMSO zero; activity (Tm shift, normalised), % at 9.99 µM; 340,000 tested, 1.5% active;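 active means mean Tm shift, scaled 0 neutral to 100 positive control, at about 1.3% or above, every replicate too, limit read from the data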
Target sequence (Q9HCT0 whole entry, looked up): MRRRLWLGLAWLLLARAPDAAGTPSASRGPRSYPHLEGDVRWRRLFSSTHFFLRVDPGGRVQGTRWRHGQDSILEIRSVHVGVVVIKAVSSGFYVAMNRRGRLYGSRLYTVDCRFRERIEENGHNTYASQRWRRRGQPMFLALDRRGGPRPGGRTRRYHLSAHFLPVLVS
Casp6 inh = human caspase-6 inhibitors, primary screen, biochemical, VEID-R110 fluorescence, single point, set 2. purified caspase-6, Z-VEID-R110 cleavage fluorescence. AID 686996, 2013. inhibition, % at 12.5 µM. 350,000 tested, 0.53% active;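 active means mean inhibition across replicates at least about 35%, with every replicate also reaching that limit, limit read from the data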
Target sequence (P55212 24-179 limits assumed): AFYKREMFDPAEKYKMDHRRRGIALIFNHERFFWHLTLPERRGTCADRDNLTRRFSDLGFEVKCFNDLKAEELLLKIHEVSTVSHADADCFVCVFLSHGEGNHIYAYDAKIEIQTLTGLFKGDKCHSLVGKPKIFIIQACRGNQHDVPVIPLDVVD
Target sequence (P55212 194-293 limits assumed): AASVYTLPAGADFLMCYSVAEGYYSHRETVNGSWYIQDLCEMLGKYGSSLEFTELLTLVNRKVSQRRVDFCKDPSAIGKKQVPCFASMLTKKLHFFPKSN
ERAP1 inh = human ERAP1 aminopeptidase inhibitors, primary screen, biochemical, single point, plate reader; 340,000 tested, 0.15% active; AID 652197, 2013; Endoplasmic reticulum aminopeptidase 1 (Homo sapiens), Q9NZ08; inhibition, % at 10.7 µM; recombinant ERAP1, Leu-AMC fluorescence, 60 min;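 active means mean replicate inhibition of at least 30%, or all replicates individually reaching that 30% level; inactive means mean below 30% and not every replicate reaching it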
SIRT5 inh = SIRT5 desuccinylase inhibitors, primary screen, biochemical, fluorescence imaging, single point, set 5; 330,000 tested, 1.1% active; Purified SirT5, succinyl-peptide AMC, trypsin-coupled fluorescence; NAD-dependent protein deacylase sirtuin-5, mitochondrial (Homo sapiens), Q9NXA8; inhibition, % at 15 µM; in the data active means inhibition above about 15%
GSIS activator = GLuc luminescence reporter in INS-1E cells, primary screen for activators of glucose-dependent secretion of insulin; INS-1E GLuc reporter insulin secretion, 2-3 h; activation, % at 16.6 µM; 370,000 tested, 0.61% active; AID 743287, 2014;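 active means lowest replicate activation of at least 40%, so every replicate reaches that level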
FGF22 binding-2 = binders of human FGF22 protein, dose response, FGF22 synaptogenesis inhibitor project, biophysical, thermal shift, cherry-pick retest | shares compounds with FGF22 binding-1 | recombinant FGF22 thermal shift, SYPRO orange fluorescence | thermal shift activity, °C (ΔTm) at 38 µM | 1,000 tested, 2% active | AID 720646, 2013;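 active means fitted rise in melting shift crosses a set limit at or below the top valid dose tested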
SYPRO no-protein = compound-only thermal shift signal without protein, dose response, artefact control for FGF22 binder project, biochemical, cherry-picked samples, RT-PCR instrument. AC50, µM (series often up to 38 µM). 1,000 tested, 2% active. shares compounds with FGF22 binding-1. compound-only SYPRO orange thermal shift counter-screen, no protein;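 active means rising signal whose fitted curve reaches the 0.54 level within the top valid dose, showing a melting point, actives reach about 13 µM in these data; inactive means the rest, including activity in the opposite direction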; further: value is where the raw curve crosses a fixed level and not half-maximal
Each line names hits and unclear results; the compound was inactive in the other large screens (follow-up assays come after a bar, where shown). Only some compounds are listed: those with a hit (about 3.3% of all), similar ones and a draw of the others.

O=C(Nc1ccc2c(c1)OCO2)c1ccc(NC2CC2)c([N+](=O)[O-])c1	FGF22 binding-1 1.6 | FGF22 binding-2 inactive | SYPRO no-protein inactive
O=C(C[C@H]1CC[C@H]2[C@@H](COC[C@H](O)CN2CC2CCOCC2)O1)NCC1CCCCC1	FGF22 binding-1 2.4 | FGF22 binding-2 inactive | SYPRO no-protein inactive
CNC(=O)C[C@@H]1CC[C@@H]2[C@@H](COc3ccc(NS(=O)(=O)c4ccccc4C)cc3C(=O)N2C)O1	FGF22 binding-1 20 | FGF22 binding-2 inactive | SYPRO no-protein inactive
O=C(O)c1[nH]c2ccc(Br)cc2c1CCN1C(=O)c2cccc([N+](=O)[O-])c2C1=O	FGF22 binding-1 3.0 (no result: ERAP1 inh) | SYPRO no-protein inactive
O=C(C[C@H]1C[C@@H]2c3cc(NC(=O)c4ccc5c(c4)OCO5)ccc3O[C@@H]2[C@@H](CO)O1)NC1CCCCC1	none
O=Cc1cc(N=Nc2cccc(C(=O)O)c2)ccc1O	FGF22 binding-1 2.0 | FGF22 binding-2 inactive | SYPRO no-protein inactive
CC(C)C#Cc1ccc([C@H]2[C@@H](CO)N3C(=O)CN(C(=O)C4CCCCC4)C[C@@H]23)cc1	FGF22 binding-1 1.9 | FGF22 binding-2 inactive | SYPRO no-protein inactive
C/C(=N\NC(=O)c1nnn(-c2nonc2N)c1CSc1ccc(C)cc1)c1cccnc1	FGF22 binding-1 1.7 | FGF22 binding-2 inactive | SYPRO no-protein inactive
C[C@H]1CN([C@@H](C)CO)C(=O)c2cccc(NC(=O)Nc3ccc4c(c3)OCO4)c2O[C@H]1CN(C)S(=O)(=O)c1cn(C)cn1	FGF22 binding-1 1.6 | FGF22 binding-2 inactive | SYPRO no-protein inactive
CCn1c(SCC(=O)NCc2ccco2)nc2ccccc2c1=O	none
O=S(=O)(Nc1cc(Cl)ccc1-n1cncn1)c1ccc(F)cc1	FGF22 binding-1 1.5 | FGF22 binding-2 inactive | SYPRO no-protein inactive
Cc1cccc(CN2C(=O)/C(=C\c3ccc(C(=O)NCCCN4CCN(C)CC4)cc3)Oc3ccccc32)c1	none
CS(=O)(=O)Nc1ccc2c(c1)[C@@H]1C[C@H](CC(=O)NCc3ccccn3)O[C@H](CO)[C@@H]1O2	none
COc1cccc(CNC(=O)C[C@@H]2CC[C@H]3[C@H](COc4ccc(NS(=O)(=O)c5ccccc5F)cc4C(=O)N3C)O2)c1	none (no result: FGF22 binding-1, Casp6 inh, ERAP1 inh)
CC(C)(C)S(=O)(=O)/C(C#N)=N/Nc1ccc(Cl)cc1	FGF22 binding-1 1.7 | FGF22 binding-2 inactive | SYPRO no-protein inactive
CN(C)c1ccc2c(c1)[C@H]1C[C@H](CC(=O)NCCN3CCCCC3)O[C@H](CO)[C@H]1O2	none
COc1ccc(OC)c(Nc2ccc(Nc3cc(OC)ccc3OC)nn2)c1	FGF22 binding-1 1.8 (no result: GSIS activator) | FGF22 binding-2 inactive | SYPRO no-protein inactive
O=c1c2cc([N+](=O)[O-])cc([N+](=O)[O-])c2[nH]n1-c1ccccc1	FGF22 binding-1 1.8 (no result: GSIS activator) | FGF22 binding-2 inactive | SYPRO no-protein inactive
CC1CCN(Cc2c(C(=O)N/N=C/c3ccc(OC(C)C)cc3)nnn2-c2nonc2N)CC1	FGF22 binding-1 1.5 | FGF22 binding-2 inactive | SYPRO no-protein inactive
NC(=O)c1ccsc1NC(=O)COC(=O)CCCOc1ccccc1	FGF22 binding-1 1.9 | FGF22 binding-2 inactive | SYPRO no-protein inactive
C[C@@H]1CN([C@H](C)CO)C(=O)Cc2cc(N(C)C)ccc2O[C@H]1CN(C)Cc1ccc(C(=O)O)cc1	none (no result: SIRT5 inh)
Cc1ccc(S(=O)(=O)N2C[C@@H](O)COC[C@@H]3O[C@H](CC(=O)N[C@H]4CCN(Cc5ccccc5)C4)CC[C@H]32)cc1	none
CCc1nnc(NC(=O)CN2CCN(Cc3ccc(C)cc3)CC2)s1	FGF22 binding-1 1.7 | FGF22 binding-2 inactive | SYPRO no-protein inactive
CC(C)C#Cc1ccc([C@@H]2[C@@H](CO)N3C(=O)CN(C(=O)C4CCCCC4)C[C@@H]23)cc1	FGF22 binding-1 1.3 | FGF22 binding-2 inactive | SYPRO no-protein inactive
Cc1cc(C)cc(NC(=S)N(Cc2ccc(Br)cc2)Cc2ccc(C(=O)O)cc2)c1	none
COc1ccc2c3c([nH]c2c1)[C@H](CO)N(Cc1cccc(Cl)c1)CC31CCN(C)CC1	none
O=C(c1cccnc1)N1CC[C@@H]2[C@H]1c1cc(-c3ccc(F)cc3)ccc1N[C@@H]2CO	none

Bioassay records: PubChem BioAssay, Broad Institute
